High-throughput results from PubChem BioAssay.
hcDAF-12 act: activators of H. contortus DAF-12 nuclear receptor. HEK293 hcDAF-12 lit1-tk-luc reporter, luminescence; 0% DMSO, 100% Δ7-dafachronic acid. activation, % at 6.8 µM. actives 1.4% (n = 370,000);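 active = activation above the mean of all tested compounds plus 3 SD, cut at about 5.5% in these data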;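 note: 100% = response to 3 µM Δ7-dafachronic acid high control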
DAX1 inh-1: DAX1 (NR0B1) inhibition, primary screen. HEK293T StAR-luciferase reporter, SF-1/DAX-1 repression relief. inhibition, % at 6.8 µM. actives 1.1% (n = 370,000). AID 652010;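 active = inhibition above the mean over all tested compounds plus 3 SD, cut at about 3.6% in these data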;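 note: 0% = DAX-1 cells with DMSO and 100% = cells lacking DAX-1 with DMSO; higher inhibition means more luminescence from relief of DAX-1 repression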
DAX1 inh-2: NR0B1 (DAX1) inhibition. inhibition, % at 6.75 µM. HEK293 Gal4-DAX1 luciferase reporter, luminescence. P51843. actives 0.99% (n = 340,000);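 active = inhibition above the mean over all tested compounds plus 3 SD, cut at about 4.2% in these data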;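 note: 0% = DAX1-transfected cells with DMSO and 100% = empty-vector control cells with DMSO; inhibition shows as a rise in luminescence from relieved DAX1 repression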
Target sequence (P51843 207-470 limits assumed): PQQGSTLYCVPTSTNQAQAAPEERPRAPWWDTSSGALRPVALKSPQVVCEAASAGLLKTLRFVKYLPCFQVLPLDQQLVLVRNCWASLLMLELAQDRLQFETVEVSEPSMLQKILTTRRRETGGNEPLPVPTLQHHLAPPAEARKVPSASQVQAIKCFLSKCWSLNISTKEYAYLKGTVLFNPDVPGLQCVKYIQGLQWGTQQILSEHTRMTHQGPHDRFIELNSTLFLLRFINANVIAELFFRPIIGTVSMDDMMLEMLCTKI
ssDAF12 agonist: activates DAF-12 receptor from parasite S. stercoralis; HEK293 ssDAF-12/GRIP1 lit1-tk-luc reporter, luminescence; % of 3 µM dafachronic acid response; activation, % at 6.8 µM; actives 1% (n = 370,000); AID 652126;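 active = activation above the mean over all tested compounds plus 3 SD, cut at about 0.9% in these data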;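 note: 0% = DMSO-only wells and 100% = 3 µM delta7-dafachronic acid wells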
hgDAF-12 ag: agonists of H. glycines DAF-12 nuclear receptor; AID 687014; activation, % at 6.8 µM; actives 1.8% (n = 370,000); HEK293 GAL4-hgDAF12 UAS-luciferase reporter, agonist luminescence; normalized to butyrate control;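 active = activation above a cutoff set at the mean of all screened compounds plus 3 SD, cut at about 10% in these data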;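 note: 0% = DMSO wells and 100% = sodium butyrate wells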
DAX1 inh confirm: confirmation of human DAX1 (NR0B1) inhibitors. AID 652134. HEK293T StAR-promoter luciferase reporter, SF-1/DAX-1 repression. inhibition, % at 6.8 µM. actives 87% (n = 2,400). shares compounds with DAX1 inh-1;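 active = inhibition above the average of every tested compound plus 3 SD, cut at about 3.8% in these data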;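 note: 0% = DAX-1 cells with DMSO and 100% = no DAX-1 control cells with DMSO; active compounds raise luminescence by relieving repression of the StAR reporter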
Target sequence (P51843 whole entry, looked up): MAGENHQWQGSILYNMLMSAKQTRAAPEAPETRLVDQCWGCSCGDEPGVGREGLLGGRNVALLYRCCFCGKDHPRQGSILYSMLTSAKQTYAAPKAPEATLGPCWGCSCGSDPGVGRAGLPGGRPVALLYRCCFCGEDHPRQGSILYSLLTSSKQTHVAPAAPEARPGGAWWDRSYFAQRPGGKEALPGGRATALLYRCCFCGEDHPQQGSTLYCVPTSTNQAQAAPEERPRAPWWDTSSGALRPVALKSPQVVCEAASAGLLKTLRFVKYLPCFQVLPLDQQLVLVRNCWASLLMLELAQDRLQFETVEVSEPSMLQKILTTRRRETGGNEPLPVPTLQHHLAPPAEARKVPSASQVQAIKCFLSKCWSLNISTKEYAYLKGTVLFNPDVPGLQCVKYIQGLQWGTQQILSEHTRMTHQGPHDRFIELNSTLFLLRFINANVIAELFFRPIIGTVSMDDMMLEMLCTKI
SF1 mutant ctr: nonselective inhibitor or artifact in SF-1 mutant DAX1 counter-screen; shares compounds with DAX1 inh-1; HEK293 StAR-luciferase, SF-1 AF2 mutant, luminescence; inhibition, % at 6.8 µM; actives 78% (n = 2,400);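 active = inhibition above the mean of all tested compounds plus 3 SD, cut at about 3% in these data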;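 note: 0% = DAX-1 transfected cells with DMSO and 100% = cells without DAX-1 with DMSO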
LXRb hcDAF ctr: activates human LXR-beta, counter-screen for hcDAF-12 agonists | activation, % at 6.8 µM | shares compounds with hcDAF-12 act | HEK293 Gal4-LXR tk-luc reporter, luminescence, 24 h; normalized: DMSO 0%, positive control 100% | 3,400 tested, under 10 active;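 active = mean percent activation of the reporter above a cutoff set as the average over tested compounds plus their standard deviation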
hcDAF12 conf: confirmation of H. contortus DAF-12 agonists; shares compounds with hcDAF-12 act; HEK293 hcDAF-12 lit1-tk-luc reporter, luminescence; % of Δ7-dafachronic acid response; activation, % at 6.8 µM; actives 61% (n = 3,400); AID 743032;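 active = mean activation across triplicate tests above the threshold derived from the earlier primary screen, cut at about 5.5% in these data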;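 note: 0% = DMSO only wells and 100% = 3 µM Δ7-dafachronic acid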
hgDAF12 conf: hgDAF-12 agonism, confirmation assay | activation, % at 6.8 µM | AID 743050 | actives 80% (n = 3,300) | shares compounds with hgDAF-12 ag | HEK293 GAL4-hgDAF12 luciferase reporter, agonist mode; percent of butyrate response;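 active = mean activation over triplicate wells above the hit cutoff derived from the earlier primary screen, cut at about 11% in these data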;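 note: 0% = DMSO low control and 100% = 2 mM sodium butyrate high control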
LXRb DAF12 ctr: counter-screen for DAF-12 agonists: agonists of human LXR-beta. shares compounds with hgDAF-12 ag. activation, % at 6.8 µM. HEK293 Gal4-LXR luciferase reporter, 24 h. AID 743051. 3,300 tested, under 10 active;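 active = mean activation of the triplicate above a set limit carried over from the primary screen, none filed active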
* hit, by the source's call; nt = no result shown; ! = not confirmed by another sample. An excerpt weighted towards active compounds, which were near 4.1% of everything screened.

SMILES	hcDAF-12 act	DAX1 inh-1	DAX1 inh-2	ssDAF12 agonist	hgDAF-12 ag	DAX1 inh confirm	SF1 mutant ctr	LXRb hcDAF ctr	hcDAF12 conf	hgDAF12 conf	LXRb DAF12 ctr
O=c1c2c(nc3cc(-c4ccccc4Cl)[nH]n13)CCS2	4.9	5.6*	1.5	1.5*	16.3*	3.9*	3.4*	nt	nt	11.8*	0.6
Cc1ccc(-c2onc3ccc(C4OCCO4)cc23)cc1	4.4	5.3*	-2.6	-0.1	13.8*	0.8	-6.2	nt	nt	2.9	0.1
O=C(Nc1cccc(O)c1)c1cc(-c2ccc3c(c2)OCO3)on1	2.8	2.1	-5.3	-0.7	7.4	nt	nt	nt	nt	nt	nt
CN(C)c1ccc(N=Nc2nccs2)cc1	9.7*	7.0*	-0.3	2.2*	18.3*	15.8*	5.9*	1.7	10.9*	19.8*	0.8
COC(=O)[C@]12C[C@H](CC(=O)NCc3cccs3)C(=O)N(Cc3ccc(Cl)cc3Cl)C1=C[C@H](C1CCCC1)O[C@@H]2C	-0.1	-0.5	nt	-1.3	-1.0	nt	nt	nt	nt	nt	nt
C/C(=N/NC(=O)c1cccs1)c1cccc(N)c1	7.0*	5.8*	6.0*	-0.5	16.2*	5.5*	2.4	0.6	4.4	9.9	0.2
O=C(NCc1ccccc1)c1ccc(F)c(F)c1	-0.1	-0.4	0.2	-1.1	-0.6	nt	nt	nt	nt	nt	nt
Cc1ccccc1CN1CCCCC(NC(=O)c2ccc(COc3ccccc3)cc2)C1=O (stereo unspecified)	-6.7	-4.5	nt	-2.4	-6.9	nt	nt	nt	nt	nt	nt
Cc1ccc(NC(=S)N/C(=N/S(=O)(=O)c2ccccc2)c2ccccc2)cc1	1.7	5.6*!	2.8	-0.3	18.1*!	2.6	2.7	nt	nt	12.5*	0.5
COc1ccc(C(=O)/C=C/Nc2cccc(O)c2)cc1	8.2*	6.0*	-1.3	1.2*	18.6*	13.9*	8.1*	2.4	12.1*	26.7*	1.7
COC(=O)C1=C(C)N(Cc2ccc(Br)cc2)C(=S)NC1c1ccccc1 (stereo unspecified)	0.8	-1.6	nt	-1.0	-3.0	nt	nt	nt	nt	nt	nt
O=C(NNCc1ccccc1)c1ccccc1	2.8	6.1*	3.1	0.6	16.1*	12.6*	5.8*	nt	nt	12.1*	0.6
Cc1nc2cc(NC(=O)Nc3ccccc3Cl)ccc2n1C	7.1*	12.0*	-2.4	0.1	15.1*	19.4*	8.4*	1.9	7.8*	20.1*	1.2
CC(C)CNc1ccc2c(c1)OC[C@@H](CC(C)C)NS2(=O)=O	-1.4	0.7	nt	-0.8	-1.2	nt	nt	nt	nt	nt	nt
Cc1ccc(NC(=O)N2CCc3ccccc32)cc1C	14.9*	7.4*	-2.2	1.2*	15.6*	16.5*	8.4*	2.2	9.4*	24.5*	1.2
COC(=O)C1CCCN(C(=O)C2CCN(S(=O)(=O)c3ccccc3[N+](=O)[O-])CC2)C1 (stereo unspecified)	2.5	0.4	nt	-1.3	1.1	nt	nt	nt	nt	nt	nt
O=c1c2ccccc2n(Cc2ccco2)n1[C@@H](Cc1ccccc1)Cn1cc(C2CCCC2)nn1	-1.4	-0.4	nt	-0.8	-1.6	nt	nt	nt	nt	nt	nt
O=C(N[C@@H](Cc1cccnc1)C(=O)N1CCC[C@H]1C(=O)NCCc1ccccc1Cl)c1ccc(Cl)cc1Cl	0.4	3.4	nt	-1.4	1.6	nt	nt	nt	nt	nt	nt
C(=C/c1ccccc1)/c1ccccc1	0.8	1.0	nt	-1.8	1.0	nt	nt	nt	nt	nt	nt
O=Nc1c2cc3ccccc3[nH]c-2c2ccccc12	10.3*	7.7*	0.3	1.1*	23.1*	9.8*	8.4*	2.5	11.5*	23.0*	1.4
Cc1ccn2cc(-c3cc4ccccc4oc3=O)nc2c1	11.4*	12.2*	0.4	1.7*	24.0*	12.2*	4.7*	1.2	6.9*	12.2*	1.0
Cc1ccc2nc(C)/c(=N\O)c(C)nc2c1	10.0*	5.3*	-1.3	0.6	14.6*	5.3*	3.2*	0.2	4.9	5.2	0.5
C/C(=N\NC(=O)c1ccc2c(c1)OCO2)c1ccc2c(c1)OCO2	0.1	-0.1	2.5	-1.1	3.8	nt	nt	nt	nt	nt	nt
Nc1c(C(=O)Nc2ccc3c(c2)OCCO3)nnn1Cc1ccc(Br)cc1	9.4*	8.1*	1.9	1.3*	21.9*	12.4*	8.6*	1.4	6.7*	21.9*	0.8
CC(=O)CCSc1ncnc2sc(-c3ccccc3)cc12	4.2	12.8*	2.2	1.2*	16.1*	15.5*	7.9*	nt	nt	12.8*	0.8
SMILES	hcDAF-12 act	DAX1 inh-1	DAX1 inh-2	ssDAF12 agonist	hgDAF-12 ag	DAX1 inh confirm	SF1 mutant ctr	LXRb hcDAF ctr	hcDAF12 conf	hgDAF12 conf	LXRb DAF12 ctr
Cc1ccc2nc(-c3cccc(N)c3)oc2c1	6.4*	5.4*	0.1	-0.3	14.7*	14.6*	6.8*	nt	nt	16.3*	0.7
O=C(Cn1nnc2ccccc21)OCc1ccccc1	-1.5	0.2	0.3	-0.6	1.8	nt	nt	nt	nt	nt	nt
COc1ccc(CN(CC(=O)NCc2ccc3c(c2)OCO3)C(=O)c2csnn2)cc1	0.3	-0.3	0.2	-0.5	-0.9	nt	nt	nt	nt	nt	nt
c1ccc(CSc2ncnc3c2ncn3C2CCCCO2)cc1 (stereo unspecified)	2.2	5.1*	3.6	0.1	14.2*	6.3*	3.5*	nt	nt	12.0*	0.5
COc1cc(SC)ccc1C(=O)Nc1ccc2c(c1)OCCO2	8.2*	4.7*	0.2	0.8	13.8*	9.2*	3.6*	1.7	7.2*	16.1*	0.9
O=C1CC(O)C(Cc2ccccc2)N1 (stereo unspecified)	-1.1	-0.4	nt	0.3	3.0	nt	nt	nt	nt	nt	nt
C/C(=N\NC(=O)c1cc2ccccc2cc1O)c1cccs1	4.8	1.5	0.8	-0.3	2.5	nt	nt	nt	nt	nt	nt
Cc1cnc(-c2nnc(N(C)C(=O)c3cccnc3)s2)cn1	0.3	0.2	0.3	-0.1	0.1	nt	nt	nt	nt	nt	nt
N#C/C(=C\c1ccc[nH]1)C(=O)Nc1ccccc1F	12.0*	7.4*	1.2	4.3*	12.3*	9.5*	7.0*	1.1	8.6*	nt	nt
